Data published in PubChem BioAssay (Tox21).
Several values for one entry are separate records, joined by “and”; a condition that tells them apart may be missing. Equal entries are not always repeated. Inconclusive results are not listed. A call without a number means that no potency is given here. A structure can be active in one record and inactive in another. Activity calls are given as the source filed them. Unless noted, calls come from the whole dose curve; as a rule, active = well fitted cell-killing curve with a large enough effect in the repeat runs; inconclusive = weak or mixed curves, or effect the other way; inactive = flat fitted curve, though single readings scatter.
Potency is the fitted concentration of half-maximal effect.

Biological target: Estrogen receptor beta (Homo sapiens) (UniProt Q92731)
Sequence (Q92731 whole entry, looked up): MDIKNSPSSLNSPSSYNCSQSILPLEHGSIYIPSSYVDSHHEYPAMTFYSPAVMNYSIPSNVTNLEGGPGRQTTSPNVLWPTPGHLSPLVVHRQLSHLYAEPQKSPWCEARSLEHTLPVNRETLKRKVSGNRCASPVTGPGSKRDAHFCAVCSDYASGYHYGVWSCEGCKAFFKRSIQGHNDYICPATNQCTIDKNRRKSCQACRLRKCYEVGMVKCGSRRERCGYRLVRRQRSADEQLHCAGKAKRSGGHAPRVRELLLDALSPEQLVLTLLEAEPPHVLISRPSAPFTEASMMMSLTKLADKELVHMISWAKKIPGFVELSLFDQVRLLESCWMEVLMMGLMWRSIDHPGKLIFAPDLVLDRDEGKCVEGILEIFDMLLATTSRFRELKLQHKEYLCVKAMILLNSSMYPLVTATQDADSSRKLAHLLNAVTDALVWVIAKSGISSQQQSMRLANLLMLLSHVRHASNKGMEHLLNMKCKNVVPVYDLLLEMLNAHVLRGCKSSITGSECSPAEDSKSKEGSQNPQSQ
Assay: qHTS assay to identify small molecule agonists of the estrogen receptor beta (ER-beta) signaling pathway (AID 1259377; active = well fitted activation curve with a large enough effect in the signal ratio in the repeat runs, not every such curve was filed as active; the % refers to the signal ratio)
Details: ER-beta-UAS-bla HEK293T, beta-lactamase FRET ratio, 16 h; series mostly up to 92.4 µM; activation: at the top concentration
Procedure, shortened: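 Measured by fluorescence intensity from a B/G FRET beta-lactamase substrate (2 h, room temperature) in ER-beta-UAS-bla HEK293T cells treated with DMSO-dissolved compounds for 16 hr at 37C and 5% CO2.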
With `Cc1cc(Cl)ccc1OCCCC(=O)O` the “activation” value was -2.01% (inactive). For `O=P(Oc1ccccc1)(Oc1ccccc1)Oc1ccccc1`, the “activation” value was -1.45% (inactive). For `CC(C)Oc1cc(-n2nc(C(C)(C)C)oc2=O)c(Cl)cc1Cl`, the Potency was “inactive”. For `CCOc1cc(Oc2ccc(C(F)(F)F)cc2Cl)ccc1[N+](=O)[O-]`, the Potency was “inactive”. With `C=C(C)C(=O)OCC1CO1` (stereo not given) the Potency was “inactive”. With `C#CCOS(=O)OC1CCCCC1Oc1ccc(C(C)(C)C)cc1` (stereo not given) the Potency was “inactive”. With `Cc1cccc(N)c1N` the Potency was “inactive”. With `N#CC(Br)Br` the “activation” value was -0.314% (inactive). With `Oc1cc(Cl)ccc1Oc1ccc(Cl)cc1Cl` the “activation” value was -1.53% [at 42.5 µM] (inactive). In the case of `O=C1C=CC(=O)C=C1`, the Potency is reported as “inactive”. With `NNC(=S)NN` the Potency was “inactive”. In the case of `O=[N+]([O-])c1cccc2ccccc12`, the Potency is reported as “inactive”. For `O=[N+]([O-])c1ccc(O)c([N+](=O)[O-])c1`, the “activation” value was -5.03% (inactive). In the case of `Nc1ccc(-c2ccc(N)c(N)c2)cc1N`, the “activation” value is reported as -5.71% (inactive). For `Nc1c(Cl)cc([N+](=O)[O-])cc1Cl`, the “activation” value was -1.19% (inactive). In the case of `Cc1ccc(N)c(N)c1`, the Potency is reported as “inactive”. With `CCC(CC)Nc1c([N+](=O)[O-])cc(C)c(C)c1[N+](=O)[O-]` the Potency was “inactive”. With `CN(C)c1ccc(C(=O)c2ccc(N(C)C)cc2)cc1` the Potency was “inactive”. For `CCCCN(CCCC)N=O`, the Potency was “inactive”. In the case of `O=C(O)C(F)(F)C(F)(F)C(F)(F)C(F)(F)C(F)(F)C(F)(F)C(F)(F)F`, the “activation” value is reported as -3.25% (inactive). In the case of `CCC(C)c1cc([N+](=O)[O-])cc([N+](=O)[O-])c1O` (stereo not given), the Potency is reported as “inactive”. For `CN(C)C(=O)Nc1ccc(Cl)cc1`, the Potency was “inactive”. With `CC(C)(C)c1ccccc1O` the “activation” value was 1.34% (inactive). With `CCOC(=S)S` the “activation” value was -0.874% (inactive). With `COP(=S)(OC)Oc1ccc([N+](=O)[O-])cc1` the “activation” value was -7.73% (inactive). With `N[C@@H](Cc1ccc(N(CCCl)CCCl)cc1)C(=O)O` the “activation” value was -0.644% [at 42.5 µM] (inactive). With `Nn1cnnc1` the Potency was “inactive”. For `CC(C)(OOC(C)(C)c1ccccc1)c1ccccc1`, the Potency was “inactive”. In the case of `C[C@]12CCC(=O)C[C@@H]1CC[C@@H]1[C@@H]2CC[C@]2(C)[C@@H](O)CC[C@@H]12`, the Potency is reported as 853 nM (active) and 546 nM (active). For `O=C(Nc1ccc(Br)cc1)c1cc(Br)cc(Br)c1O`, the “activation” value was -8.28% (inactive). With `CCOC(=O)C(C)OC(=O)c1cc(Oc2ccc(C(F)(F)F)cc2Cl)ccc1[N+](=O)[O-]` (stereo not given) the Potency was “inactive”.

Biological target: Estrogen receptor beta (Homo sapiens) (UniProt Q92731)
Assay: qHTS assay to identify small molecule antagonists of the estrogen receptor beta (ER-beta) signaling pathway (AID 1259378; active = well fitted inhibition curve with a large enough effect in the signal ratio in the repeat runs, not every such curve was filed as active; the % refers to the signal ratio)
Details: ER-beta-UAS-bla HEK293T, beta-lactamase FRET ratio, 16 h; series mostly up to 92.4 µM; activity, negative = inhibition: at the top concentration
Procedure, shortened: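 ER-beta-UAS-bla HEK293T (GripTite) cells in 2% charcoal-stripped FBS medium were preincubated 6 hr at 37C, dosed with compound, then stimulated with 1 nM E2 (final) for 16 hr; beta-lactamase reporter read by B/G FRET fluorescence after 2 hr substrate loading.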
With `ClC1C(Cl)C(Cl)C(Cl)C(Cl)C1Cl` (stereo not given) the Potency was “inactive”. In the case of `CCOc1cc(Oc2ccc(C(F)(F)F)cc2Cl)ccc1[N+](=O)[O-]`, the Potency is reported as “inactive”. For `C=C(C)C(=O)OCC1CO1` (stereo not given), the Potency was “inactive”. In the case of `C#CCOS(=O)OC1CCCCC1Oc1ccc(C(C)(C)C)cc1` (stereo not given), the Potency is reported as 5.45 µM (active) and 4.86 µM (active). In the case of `Cc1cccc(N)c1N`, the “activity, negative = inhibition” value is reported as -15.9% (inactive). For `N#CC(Br)Br`, the Potency was “inactive”. In the case of `CCC(C)(C)c1ccc(O)cc1`, the Potency is reported as “inactive”. In the case of `O=C1C=CC(=O)C=C1`, the Potency is reported as “inactive”. In the case of `O=[N+]([O-])c1cccc2ccccc12`, the Potency is reported as “inactive”. For `O=[N+]([O-])c1ccc(O)c([N+](=O)[O-])c1`, the “activity, negative = inhibition” value was -17.9% (inactive). In the case of `Nc1ccc(-c2ccc(N)c(N)c2)cc1N`, the Potency is reported as 48.4 µM (active). With `Nc1c(Cl)cc([N+](=O)[O-])cc1Cl` the “activity, negative = inhibition” value was -5.35% (inactive). In the case of `CCc1cccc(CC)c1N(COC)C(=O)CCl`, the Potency is reported as 30.6 µM (active). With `CN(C)c1ccc(C(=O)c2ccc(N(C)C)cc2)cc1` the “activity, negative = inhibition” value was -4.04% (inactive). For `CCC(C)c1cc([N+](=O)[O-])cc([N+](=O)[O-])c1O` (stereo not given), the “activity, negative = inhibition” value was -0.435% (inactive). With `Cc1ccc2c(c1N)C(=O)c1ccccc1C2=O` the Potency was “inactive”. In the case of `CN(C)C(=O)Nc1ccc(Cl)cc1`, the Potency is reported as “inactive”. For `CC(C)(C)c1ccccc1O`, the Potency was “inactive”. For `CCOCN(C(=O)CCl)c1c(C)cccc1CC`, the Potency was 21.7 µM (active). For `COP(=S)(OC)Oc1ccc([N+](=O)[O-])cc1`, the Potency was “inactive”. In the case of `N[C@@H](Cc1ccc(N(CCCl)CCCl)cc1)C(=O)O`, the Potency is reported as “inactive”. For `Nn1cnnc1`, the Potency was “inactive”. In the case of `Nc1ccc(-c2ccccc2)cc1`, the “activity, negative = inhibition” value is reported as -19.9% (inactive). In the case of `CCCCNC(=O)n1c(NC(=O)OC)nc2ccccc21`, the “activity, negative = inhibition” value is reported as -12.4% (inactive).

Tested on: not listed separately
Assay: qHTS assay to identify small molecule agonists of the androgen receptor (AR) signaling pathway in the presence of an antagonist - cell viability counter screen (AID 1259379); note: nearly all actives have a fitted effect of over 25% in size;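 for activity change, negative = cytotoxicity: MDA-kb2 human breast cancer cells carrying an MMTV luciferase reporter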
Details: MDA-kb2 viability, CellTiter-Fluor, 16 h; series mostly up to 92.4 µM; activity change, negative = cytotoxicity: at the top concentration
Procedure, shortened: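 Seed MDA-kb2 at 3,000 cells/well; incubate 5 hr, 37C, 0% CO2. Add nilutamide to 3.0uM final, then pin compounds at 15 concentrations. Incubate 16 hr. Add CellTiter-Fluor at 15 hr, read fluorescence after 1 hr.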
With `Cc1cc(Cl)ccc1OCCCC(=O)O` the Potency was “inactive”. In the case of `O=P(Oc1ccccc1)(Oc1ccccc1)Oc1ccccc1`, the Potency is reported as “inactive”. For `CC(C)Oc1cc(-n2nc(C(C)(C)C)oc2=O)c(Cl)cc1Cl`, the Potency was “inactive”. For `ClC1C(Cl)C(Cl)C(Cl)C(Cl)C1Cl` (stereo not given), the Potency was “inactive”. In the case of `CCOc1cc(Oc2ccc(C(F)(F)F)cc2Cl)ccc1[N+](=O)[O-]`, the Potency is reported as “inactive”. For `C=C(C)C(=O)OCC1CO1` (stereo not given), the Potency was “inactive”. In the case of `C#CCOS(=O)OC1CCCCC1Oc1ccc(C(C)(C)C)cc1` (stereo not given), the Potency is reported as 5.45 µM (active). In the case of `Cc1cccc(N)c1N`, the Potency is reported as “inactive”. In the case of `N#CC(Br)Br`, the “activity change, negative = cytotoxicity” value is reported as 0.496% (inactive). For `CCC(C)(C)c1ccc(O)cc1`, the Potency was “inactive”. In the case of `Oc1cc(Cl)ccc1Oc1ccc(Cl)cc1Cl`, the Potency is reported as 27.9 µM (active). In the case of `O=C1C=CC(=O)C=C1`, the Potency is reported as “inactive”. With `NNC(=S)NN` the Potency was “inactive”. For `O=[N+]([O-])c1cccc2ccccc12`, the Potency was “inactive”. With `O=[N+]([O-])c1ccc(O)c([N+](=O)[O-])c1` the Potency was 48.8 µM (active) and 48.6 µM (active). With `Nc1ccc(-c2ccc(N)c(N)c2)cc1N` the “activity change, negative = cytotoxicity” value was -2.18% (inactive). With `Nc1c(Cl)cc([N+](=O)[O-])cc1Cl` the “activity change, negative = cytotoxicity” value was -8.52% (inactive). For `Cc1ccc(N)c(N)c1`, the Potency was “inactive”. In the case of `CCc1cccc(CC)c1N(COC)C(=O)CCl`, the Potency is reported as “inactive”. In the case of `CCC(CC)Nc1c([N+](=O)[O-])cc(C)c(C)c1[N+](=O)[O-]`, the Potency is reported as “inactive”. With `CCCCN(CCCC)N=O` the Potency was “inactive”. In the case of `O=C(O)C(F)(F)C(F)(F)C(F)(F)C(F)(F)C(F)(F)C(F)(F)C(F)(F)F`, the Potency is reported as “inactive”. With `CCC(C)c1cc([N+](=O)[O-])cc([N+](=O)[O-])c1O` (stereo not given) the Potency was “inactive and 21.7 µM (active)”. With `Cc1ccc2c(c1N)C(=O)c1ccccc1C2=O` the Potency was 27 µM (active). With `CN(C)C(=O)Nc1ccc(Cl)cc1` the Potency was “inactive”. For `CC(C)(C)c1ccccc1O`, the Potency was “inactive”. For `CCOC(=S)S`, the Potency was “inactive”. With `N[C@@H](Cc1ccc(N(CCCl)CCCl)cc1)C(=O)O` the Potency was “inactive”. For `Nn1cnnc1`, the Potency was “inactive”. In the case of `CC(C)(OOC(C)(C)c1ccccc1)c1ccccc1`, the Potency is reported as “inactive”. For `Nc1ccc(-c2ccccc2)cc1`, the Potency was “inactive”. In the case of `C[C@]12CCC(=O)C[C@@H]1CC[C@@H]1[C@@H]2CC[C@]2(C)[C@@H](O)CC[C@@H]12`, the Potency is reported as 67.8 µM (active) and inactive. In the case of `CCCCNC(=O)n1c(NC(=O)OC)nc2ccccc21`, the Potency is reported as “inactive”. With `O=C(Nc1ccc(Br)cc1)c1cc(Br)cc(Br)c1O` the Potency was 21.6 µM (active) and 19.3 µM (active) and 29.8 µM (active). In the case of `CCOC(=O)C(C)OC(=O)c1cc(Oc2ccc(C(F)(F)F)cc2Cl)ccc1[N+](=O)[O-]` (stereo not given), the Potency is reported as “inactive”.
